Measured values: the supplement of paper PMC8728848
Many of the other results were omitted from the sample, so the strongest signals are more common in it than they were.

Tests used:
Assay in all cases: glycan array binding signal (z-score within array); higher = stronger binding
Details in all cases: glycan notation: IUPAC condensed, linker removed
[1] = target: Fuc(a1-2)Gal(b1-3)GalNAc(a1-3)[Fuc(a1-2)]Gal(b1-4)GlcNAc
Outline: (§1)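 Glycan array data were curated from 3228 arrays in the Consortium for Functional Glycomics database and kept only where the protein sequence was available. Glycan names were converted to IUPAC-condensed notation, and columns mapping to the same glycan were averaged. The binding signal is a within-array Z-score, averaged across arrays of the same protein sequence at different concentrations or buffers and across linkers. Negative Z-scores can be read as non-binding.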

[2] = target: Fuc(a1-2)Gal(b1-3)GlcNAc(b1-3)[Fuc(a1-2)Gal(b1-3)GlcNAc(b1-6)]GalNAc
Outline: as §1

[3] = target: Fuc(a1-2)Gal(b1-4)[Fuc(a1-3)]GlcNAc(b1-3)Gal(b1-4)[Fuc(a1-3)]GlcNAc(b1-3)Gal(b1-4)[Fuc(a1-3)]GlcNAc
Outline: as §1

[4] = target: Fuc(a1-2)Gal(b1-4)[Fuc(a1-3)]GlcNAc(b1-3)[Neu5Ac(a2-6)Gal(b1-4)GlcNAc(b1-6)]Gal(b1-4)Glc
Outline: as §1

Fuc(a1-2)Gal6S(b1-4)Glc = target: Fuc(a1-2)Gal6S(b1-4)Glc
Outline: as §1

[5] = target: Fuc(a1-2)[Gal(a1-3)]Gal(b1-3)GalNAc
Outline: as §1

[6] = target: Fuc(a1-2)[Gal(a1-3)]Gal(b1-3)GlcNAc(b1-2)Man(a1-3)[Fuc(a1-2)[Gal(a1-3)]Gal(b1-3)GlcNAc(b1-2)Man(a1-6)]Man(b1-4)GlcNAc(b1-4)GlcNAc
Outline: as §1

[7] = target: Fuc(a1-2)[Gal(a1-3)]Gal(b1-4)GlcNAc(b1-3)[Fuc(a1-2)[Gal(a1-3)]Gal(b1-4)GlcNAc(b1-6)]GalNAc
Outline: as §1

[8] = target: Fuc(a1-2)[Gal(a1-3)]Gal(b1-4)[Fuc(a1-3)]GlcNAc(b1-3)GalNAc
Outline: as §1

[9] = target: Fuc(a1-2)[GalNAc(a1-3)]Gal(b1-3)GlcNAc
Outline: as §1

[10] = target: Fuc(a1-3)[Gal(b1-4)]GlcNAc(b1-2)Man
Outline: as §1

[11] = target: Fuc(a1-3)[Gal(b1-4)]GlcNAc(b1-6)GalNAc
Outline: as §1

[12] = target: Fuc(a1-3)[GalNAc(b1-4)]GlcNAc
Outline: as §1

[13] = target: Gal(a1-3)Gal(b1-4)GlcNAc(b1-3)GalNAc
Outline: as §1

[14] = target: Gal(a1-3)[Gal(a1-4)]Gal(b1-4)GlcNAc
Outline: as §1

[15] = target: Gal(b1-3)GalNAc(a1-3)[Fuc(a1-2)]Gal(b1-4)GlcNAc
Outline: as §1

[16] = target: Gal(b1-3)GlcNAc(b1-2)[Gal(b1-3)GlcNAc(b1-6)]Man(a1-6)[Gal(b1-3)GlcNAc(b1-2)Man(a1-3)]Man(b1-4)GlcNAc(b1-4)GlcNAc
Outline: as §1

[17] = target: Gal(b1-3)GlcNAc(b1-6)GalNAc
Outline: as §1

[18] = target: Gal(b1-3)[Fuc(a1-4)]GlcNAc(b1-6)GalNAc
Outline: as §1

[19] = target: Gal(b1-4)GalNAc(a1-3)[Fuc(a1-2)]Gal(b1-4)GlcNAc
Outline: as §1

[20] = target: Gal(b1-4)GlcNAc(b1-2)Man(a1-6)Man(b1-4)GlcNAc(b1-4)GlcNAc
Outline: as §1

[21] = target: Gal(b1-4)GlcNAc(b1-3)Gal(b1-4)GlcNAc(b1-2)Man(a1-3)[Gal(b1-4)GlcNAc(b1-3)Gal(b1-4)GlcNAc(b1-2)Man(a1-6)]Man(b1-4)GlcNAc(b1-4)GlcNAc
Outline: as §1

[22] = target: Gal(b1-4)GlcNAc(b1-3)Gal(b1-4)GlcNAc(b1-2)[Gal(b1-4)GlcNAc(b1-3)Gal(b1-4)GlcNAc(b1-6)]Man(a1-6)[Gal(b1-4)GlcNAc(b1-3)Gal(b1-4)GlcNAc(b1-2)Man(a1-3)]Man(b1-4)GlcNAc(b1-4)GlcNAc
Outline: as §1

[23] = target: Gal(b1-4)GlcNAc(b1-3)Gal(b1-4)GlcNAc(b1-2)[Gal(b1-4)GlcNAc(b1-3)Gal(b1-4)GlcNAc(b1-6)]Man(a1-6)[Gal(b1-4)GlcNAc(b1-3)Gal(b1-4)GlcNAc(b1-2)Man(a1-3)]Man(b1-4)GlcNAc(b1-4)[Fuc(a1-6)]GlcNAc
Outline: as §1

[24] = target: Gal(b1-4)GlcNAc(b1-3)Gal(b1-4)GlcNAc(b1-3)Gal(b1-4)GlcNAc(b1-3)Gal(b1-4)GlcNAc(b1-2)[Gal(b1-4)GlcNAc(b1-3)Gal(b1-4)GlcNAc(b1-3)Gal(b1-4)GlcNAc(b1-3)Gal(b1-4)GlcNAc(b1-6)]Man(a1-6)[Gal(b1-4)GlcNAc(b1-3)Gal(b1-4)GlcNAc(b1-3)Gal(b1-4)GlcNAc(b1-3)Gal(b1-4)GlcNAc(b1-2)Man(a1-3)]Man(b1-4)GlcNAc(b1-4)[Fuc(a1-6)]GlcNAc
Outline: as §1

[25] = target: Gal(b1-4)GlcNAc(b1-3)Gal(b1-4)GlcNAc(b1-3)Gal(b1-4)GlcNAc(b1-3)Gal(b1-4)GlcNAc(b1-3)Gal(b1-4)GlcNAc(b1-2)[Gal(b1-4)GlcNAc(b1-3)Gal(b1-4)GlcNAc(b1-3)Gal(b1-4)GlcNAc(b1-3)Gal(b1-4)GlcNAc(b1-3)Gal(b1-4)GlcNAc(b1-6)]Man(a1-6)[Gal(b1-4)GlcNAc(b1-3)Gal(b1-4)GlcNAc(b1-3)Gal(b1-4)GlcNAc(b1-3)Gal(b1-4)GlcNAc(b1-3)Gal(b1-4)GlcNAc(b1-2)Man(a1-3)]Man(b1-4)GlcNAc(b1-4)[Fuc(a1-6)]GlcNAc
Outline: as §1

[26] = target: Gal(b1-4)GlcNAc(b1-6)Gal(b1-4)GlcNAc
Outline: as §1

Gal3S(b1-3)GlcNAc = target: Gal3S(b1-3)GlcNAc
Outline: as §1

Gal3S4S(b1-4)GlcNAc = target: Gal3S4S(b1-4)GlcNAc
Outline: as §1

[27] = target: GalNAc(b1-4)GlcNAc(b1-2)Man(a1-3)[GalNAc(b1-4)GlcNAc(b1-2)Man(a1-6)]Man(b1-4)GlcNAc(b1-4)GlcNAc
Outline: as §1

B1: PX9961C-bth-497-22-497 (Bacteroides thetaiotaomicron) (protein)
chain: DWLDLNTTSSVETGQAIVTLDDAQIALNGIYRLASGHSYYGDNYWYYGDCRAADVQARITKGDGKRVSPYYEYNVLASDNLNIVLPWNTVYKVIRQTNNLIQKIESGSIQSSDTKELNRIKSEALVMRGLSLFNLTRLFGMPYTNDKGASLGVPIETSPSDPTHKPSRSTVAQCYEQVVSDMSNALSGLRQETSNGYINYWAAQALLSRVYLNMGEYQKAYDAATDVIKNNGGRYQLYSYEEYPNVWGQDFQSESLFELYITLSEPSGGTGGEGAPMVYANEATVDWNNLILSEDFLNLLNEDPKDVRHCLTKESVIENNTGLPAAAMHEKVYLAKFPGKTGDDPKTNNICIIRLSEVYLNAAEAGLKKGTDIEEAQGYLNDIISRRTTDTSQQVSTETFTLDRILKERRKELVGEGEVFYDYLRNGLAIERKGSWHLETLKASNAQKIEATDLRIALPIPQSEIDANPNIQQNPR
Q: For B1, which “glycan array binding signal (z-score)” value [1] is on record?
A: -0.6

Q: What about the “glycan array binding signal (z-score)” value [2] of the same binder?
A: 0.12

Q: What about the “glycan array binding signal (z-score)” value [3] of the same binder?
A: -0.517

Q: And the “glycan array binding signal (z-score)” value [4]?
A: -0.648

Q: And the “glycan array binding signal (z-score)” value (Fuc(a1-2)Gal6S(b1-4)Glc)?
A: -0.078

Q: What about the “glycan array binding signal (z-score)” value [5] of the same binder?
A: -0.3

Q: What about the “glycan array binding signal (z-score)” value [6] of the same binder?
A: 1.08

Q: And the “glycan array binding signal (z-score)” value [7]?
A: -0.459

Q: And the “glycan array binding signal (z-score)” value [8]?
A: -0.284

Q: And the “glycan array binding signal (z-score)” value [9]?
A: -0.776

Q: What about the “glycan array binding signal (z-score)” value [10] of the same binder?
A: 1.56

Q: What about the “glycan array binding signal (z-score)” value [11] of the same binder?
A: 0.511

Q: What about the “glycan array binding signal (z-score)” value [12] of the same binder?
A: 0.598

Q: What about the “glycan array binding signal (z-score)” value [13] of the same binder?
A: -0.646

Q: What about the “glycan array binding signal (z-score)” value [14] of the same binder?
A: 2.48

Q: What about the “glycan array binding signal (z-score)” value [15] of the same binder?
A: -0.307

Q: And the “glycan array binding signal (z-score)” value [16]?
A: 14.1

Q: And the “glycan array binding signal (z-score)” value [17]?
A: -0.427

Q: What about the “glycan array binding signal (z-score)” value [18] of the same binder?
A: -0.101

Q: And the “glycan array binding signal (z-score)” value [19]?
A: -0.203

Q: What about the “glycan array binding signal (z-score)” value [20] of the same binder?
A: -0.302

Q: And the “glycan array binding signal (z-score)” value [21]?
A: 1.26

Q: What about the “glycan array binding signal (z-score)” value [22] of the same binder?
A: 2.36

Q: And the “glycan array binding signal (z-score)” value [23]?
A: 2.08

Q: And the “glycan array binding signal (z-score)” value [24]?
A: -0.171

Q: And the “glycan array binding signal (z-score)” value [25]?
A: 7.33

Q: And the “glycan array binding signal (z-score)” value [26]?
A: -0.211

Q: And the “glycan array binding signal (z-score)” value (Gal3S(b1-3)GlcNAc)?
A: -0.219

Q: And the “glycan array binding signal (z-score)” value (Gal3S4S(b1-4)GlcNAc)?
A: 0.105

Q: And the “glycan array binding signal (z-score)” value [27]?
A: 1.18
